Test systems include RPMI-8226 leukemia; OVCAR-8 ovarian; OVCAR-5 ovarian; OVCAR-4 ovarian; SK-OV-3 ovarian; IGROV1 ovarian; OVCAR-3 ovarian; HS 578T breast; NCI/ADR-RES ovarian; T-47D breast; BT-549 breast; MDA-MB-435 melanoma; SW-620 colon; MCF7 breast; HCT-116 colon; HCC-2998 colon; KM12 colon.
Experiment in all cases: NCI-60 one-dose screen, 48 h (100 = growth as untreated, 0 = no growth, -100 = all killed)
Conditions in all cases: 10 µM unless noted

About 83,000 compounds went through this panel and 20% of them were active in at least one assay; those are over-represented in the sample as a whole.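 Cell lines were cultured in 96-well plates, exposed to a single compound concentration, and assessed for percent growth 48 hours later.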 Unmarked numbers belong to inactive results. The source made the active and inactive calls. The calls were made as follows: active = growth percent below 10; inactive = the rest.

With `O=C(CCc1nnc(Cn2cncn2)o1)c1nc2ccccc2[nH]1`, the growth in the test with RPMI-8226 leukemia is 108%; with OVCAR-8 ovarian it was 107%; in the test with OVCAR-5 ovarian it was 107%; with OVCAR-4 ovarian, 111%; with SK-OV-3 ovarian, 116%; in the test on IGROV1 ovarian, 118%. Moreover, the growth in the test with OVCAR-3 ovarian was 122%; in the test on HS 578T breast it was 127%; in the test on NCI/ADR-RES ovarian, 105%; with T-47D breast, 108%; with BT-549 breast, 112%; in the test with MDA-MB-435 melanoma, 103%. In addition, the growth is 113% in the test on SW-620 colon; 91% in the test on MCF7 breast; 111% in the test with HCT-116 colon; 112% in the test with HCC-2998 colon; 114% with KM12 colon.
For the molecule `O=C(Nc1nc(-c2ccccc2)cs1)c1cc(O)c(O)c(O)c1`, the growth was 17.8% in the test on RPMI-8226 leukemia; 39% with OVCAR-8 ovarian; 89.4% with OVCAR-5 ovarian; 44.5% in the test with OVCAR-4 ovarian; 70% with SK-OV-3 ovarian; 33.2% in the test with IGROV1 ovarian. Moreover, the growth was 22.3% in the test with OVCAR-3 ovarian; 73.6% in the test on HS 578T breast; 47% in the test with NCI/ADR-RES ovarian; 31.2% in the test with T-47D breast; 46% with BT-549 breast; 61% with MDA-MB-435 melanoma. Further, the growth with SW-620 colon is 39.7%; with MCF7 breast, 58.4%; in the test with HCT-116 colon, 25.9%; in the test on KM12 colon it was 64.7%.
Turning to `CC1(C)OC(=O)C(=Cc2ccccc2Br)C(=O)O1`, the growth with RPMI-8226 leukemia is 95.5%; with OVCAR-8 ovarian it was 99.4%; in the test on OVCAR-5 ovarian, 96.6%; with OVCAR-4 ovarian, 102%; in the test with SK-OV-3 ovarian, 111%; in the test with IGROV1 ovarian it was 102%. Also, the growth with OVCAR-3 ovarian is 106%; in the test with HS 578T breast it was 101%; in the test with NCI/ADR-RES ovarian it was 106%; in the test on T-47D breast, 102%; with BT-549 breast, 107%; in the test with MDA-MB-435 melanoma, 98%. Besides, the growth in the test on SW-620 colon is 96.2%; with MCF7 breast, 102%; in the test with HCT-116 colon it was 79.3%; with KM12 colon, 108%.
With `c1cnc2n[nH]c(Nc3ncnc4c3sc3ncccc34)c2c1`, the growth in the test with RPMI-8226 leukemia is 88.1%; in the test on OVCAR-8 ovarian, 96.8%; with OVCAR-5 ovarian, 93.2%; in the test with OVCAR-4 ovarian it was 102%; in the test with SK-OV-3 ovarian it was 102%; in the test with IGROV1 ovarian it was 109%. The growth in the test with OVCAR-3 ovarian was 111%; in the test on HS 578T breast, 117%; in the test on NCI/ADR-RES ovarian, 104%; in the test on T-47D breast, 93.5%; with BT-549 breast, 106%; in the test on MDA-MB-435 melanoma it was 101%. In addition, the growth was 101% in the test on SW-620 colon; 91.3% in the test on MCF7 breast; 96.2% with HCT-116 colon; 108% in the test on HCC-2998 colon; 103% with KM12 colon.
For the molecule `CCOC(=O)/C(=C/c1ccccc1)C(=O)c1ccccc1`, the growth with RPMI-8226 leukemia was 3.77% (active); in the test with OVCAR-8 ovarian, 65.3%; in the test on OVCAR-5 ovarian, 97.3%; in the test with OVCAR-4 ovarian, 81.8%; in the test on SK-OV-3 ovarian it was 92.6%; in the test with IGROV1 ovarian, 65.8%. The growth was 63.5% with OVCAR-3 ovarian; 88% in the test with HS 578T breast; 65.3% in the test on NCI/ADR-RES ovarian; 73.6% in the test with T-47D breast; 73.4% in the test on BT-549 breast; 50.8% in the test on MDA-MB-435 melanoma. For the same molecule, the growth was 70.9% with SW-620 colon, 41.1% in the test with MCF7 breast, 39.4% with HCT-116 colon and 67.1% with KM12 colon.
As to `CCOC(=O)C1=C(C)N2C(=NC3=C(CCC/C3=C\c3ccc(Cl)cc3)C2c2ccc(Cl)cc2)S1` (stereo unspecified), the growth is -19.1% (active) in the test with RPMI-8226 leukemia; 23% in the test with OVCAR-8 ovarian; 78.1% in the test with OVCAR-5 ovarian; 48.3% with OVCAR-4 ovarian; 47% in the test with SK-OV-3 ovarian; 12.8% in the test on IGROV1 ovarian. Moreover, the growth with OVCAR-3 ovarian was -29.2% (active); in the test on HS 578T breast, 51.7%; in the test with NCI/ADR-RES ovarian, 39.4%; with T-47D breast it was 25.3%; in the test on BT-549 breast, -44.5% (active); in the test on MDA-MB-435 melanoma, -14% (active). The growth is -59.8% (active) with SW-620 colon, -43.7% (active) with MCF7 breast, -100% (active) with HCC-2998 colon and -73.3% (active) in the test with KM12 colon.
As for `Cc1c(NCc2nnc3n(Cc4ccccc4)c(=O)c4c5c(sc4n23)CCCC5)c(=O)n(-c2ccccc2)n1C`, the growth with RPMI-8226 leukemia was 97.5%; with OVCAR-8 ovarian, 86.3%; in the test on OVCAR-5 ovarian, 107%; in the test with OVCAR-4 ovarian it was 74.7%; in the test with SK-OV-3 ovarian, 120%; in the test with IGROV1 ovarian it was 79.2%. The growth with OVCAR-3 ovarian was 87.3%; in the test with HS 578T breast, 90.7%; with NCI/ADR-RES ovarian, 85.6%; in the test on T-47D breast, 84%; with BT-549 breast, 91.7%; in the test with MDA-MB-435 melanoma, 73.5%. For the same molecule, the growth in the test on SW-620 colon was 103%; with MCF7 breast it was 85.1%; in the test with KM12 colon, 98.8%.
In the case of `Cc1cc(N2CCOCC2)nc(N2CCOCC2)n1`, the growth with RPMI-8226 leukemia was 99.2%; with OVCAR-8 ovarian it was 104%; in the test with OVCAR-5 ovarian it was 99.7%; with OVCAR-4 ovarian, 93.9%; with SK-OV-3 ovarian, 99.2%; in the test on IGROV1 ovarian it was 76.6%. Further, the growth in the test with OVCAR-3 ovarian was 107%; in the test with HS 578T breast, 95.4%; with NCI/ADR-RES ovarian, 96.3%; with T-47D breast, 98%; in the test on BT-549 breast, 73.6%; in the test on MDA-MB-435 melanoma, 96.4%. Also, the growth with SW-620 colon is 102%; in the test with MCF7 breast, 90.7%; in the test with HCT-116 colon it was 92.2%; with KM12 colon, 107%.
For the molecule `O=C(C(=O)N1CCOCC1)c1ccc(OC2OC(CO)C(O)C(O)C2O)cc1` (stereo unspecified), the growth in the test with RPMI-8226 leukemia was 111%; with OVCAR-8 ovarian, 100%; with OVCAR-5 ovarian it was 98.2%; with OVCAR-4 ovarian, 116%; in the test with SK-OV-3 ovarian, 100%; in the test on IGROV1 ovarian, 117%. Further, the growth in the test with OVCAR-3 ovarian was 110%; in the test on HS 578T breast, 125%; in the test on NCI/ADR-RES ovarian it was 113%; in the test on T-47D breast, 96%; with BT-549 breast, 108%; with MDA-MB-435 melanoma, 108%. For the same molecule, the growth in the test with SW-620 colon was 105%; with MCF7 breast it was 95.2%; with HCT-116 colon, 105%; in the test on KM12 colon, 112%.
For `O=C(/C=C/c1ccc(Cl)cc1)c1ccccc1`, the growth with RPMI-8226 leukemia is 1.52% (active); in the test on OVCAR-8 ovarian, 97.5%; in the test on OVCAR-5 ovarian, 99.5%; in the test with OVCAR-4 ovarian it was 107%; with SK-OV-3 ovarian it was 126%; in the test with IGROV1 ovarian, 101%. Besides, the growth in the test on OVCAR-3 ovarian was 101%; in the test with HS 578T breast, 126%; with NCI/ADR-RES ovarian, 107%; with T-47D breast, 92.4%; in the test with BT-549 breast it was 104%; with MDA-MB-435 melanoma it was 97%. The growth with SW-620 colon was 89.3%; with MCF7 breast it was 24.1%; in the test with HCT-116 colon, 54%; with KM12 colon, 77.1%.

These data come from PubChem BioAssay (NCI).
